Screens: PubChem, National Center for Advancing Translational Sciences (NCATS)
In the library only some 5.9% were active in any assay of this set; here they are far more common.
GLP-1R inv ag = acts as inverse agonist at human GLP-1 receptor | P43220 | HEK293 GLP-1R CRE-luciferase, luminescence, 24 h; GLP-1R form is constitutively active | Potency, µM (top dose mostly 38.3 µM), for inactives: at the highest dose activity change, negative = inhibition, usual class: inhibitors | 410,000 compounds, 1.6% hits | AID 624417; also: % is scaled to controls: 0 for no effect and ±100 for the full control effect; nearly all actives have a fitted effect of over 55% in size
Target sequence (P43220 whole entry, looked up): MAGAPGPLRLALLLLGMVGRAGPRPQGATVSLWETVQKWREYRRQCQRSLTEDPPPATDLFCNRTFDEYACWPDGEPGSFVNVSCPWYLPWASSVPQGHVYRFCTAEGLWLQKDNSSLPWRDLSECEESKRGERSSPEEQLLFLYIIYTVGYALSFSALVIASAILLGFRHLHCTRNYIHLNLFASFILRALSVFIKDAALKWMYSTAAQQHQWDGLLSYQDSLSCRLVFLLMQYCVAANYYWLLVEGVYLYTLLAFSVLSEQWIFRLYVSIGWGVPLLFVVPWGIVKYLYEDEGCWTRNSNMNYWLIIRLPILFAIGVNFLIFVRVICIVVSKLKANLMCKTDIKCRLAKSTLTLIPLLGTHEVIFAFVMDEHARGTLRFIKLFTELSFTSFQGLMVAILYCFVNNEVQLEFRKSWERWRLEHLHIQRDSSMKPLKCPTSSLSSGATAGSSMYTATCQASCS
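GLP-1R inverse agonism mode: basal reporter luminescence in engineered HEK293 cells measured after one day of compound exposure at 37 deg C, with a 12 min room-temperature detection step.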
HEK293 tox = cytotoxic in the GLP-1 receptor inverse agonist counter-screen; HEK293 cAMP-luciferase reporter cells, luminescence, 24 h; Potency, µM (top dose mostly 38.3 µM), for the others: top-dose activity change, negative = inhibition, most hits filed as inhibitors; 410,000 compounds, 0.13% hits;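 also: loss of luciferase light is scored as toxicity; % is scaled to controls: 0 for no effect and ±100 for the full control effect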
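Quantitative HTS format, 1536 wells, 200 cells/uL seeded. Compounds: 23 nL, 24 h, 37 °C. Detection: luciferase reagent, luminescence at 12 min RT; decreased signal taken as cytotoxic.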
RORg inh = blocks mouse ROR gamma transcriptional activity. AID 2551. Drosophila S2 Gal4-RORgamma UAS-luciferase reporter, 20 h. 310,000 compounds, 5.4% hits. P51450. Potency, µM (doses to about 53.6 µM), for the others: at the top dose activity change, negative = inhibition, hits mostly inhibitors; also: % is scaled to controls: 0 for no effect and ±100 for the full control effect; nearly all actives have a fitted effect of over 60% in size
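Compounds are pin-transferred onto Drosophila Schneider cells expressing a copper-inducible Gal4–ROR gamma transactivation domain fusion. After 1 hr, copper sulfate is added to 700 uM final; luciferase is read 20 hr later.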
Gal4-VP16 FLuc = inhibits Gal4-VP16 luciferase reporter, ROR gamma counter-screen | AID 2546 | Drosophila S2 Gal4-VP16 UAS-luciferase, luminescence, 20 h | Potency, µM (top dose mostly 53.6 µM), without a hit: at the top dose activity, negative = inhibition, actives largely listed as inhibitors | 310,000 compounds, 3.5% hits;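 also: Gal4-VP16 expression switched on by copper sulfate through the metallothionein promoter; % is scaled to controls: 0 for no effect and ±100 for the full control effect; nearly all actives have a fitted effect of over 50% in size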
GLP-1R agonist = GLP-1 receptor (human) agonism; P43220; AID 624172; 380,000 compounds, 0.007% hits; HEK293 GLP-1R CRE-luciferase, luminescence, 4-6 h; cells express a hypersensitive GLP-1R form; Potency, µM (doses to about 45.6 µM), for inactives: at the top dose activation, usual class: activators; also: % of control where 0% means no effect
Active calls of the source: *; ? = inconclusive; . = no result shown; [ ] = another dose, or the depositor's remark. Calls follow the shape of the dose curve; as a rule, active = well fitted curve in the direction sought with a large enough effect; inconclusive = small, poorly fitted or top-dose-only effect, or another doubt; inactive = no such curve, though single readings can be large; an effect the other way counts as inactive or inconclusive. Potency is read from the fitted curve at half-maximal effect.

SMILES | GLP-1R inv ag | HEK293 tox | RORg inh | Gal4-VP16 FLuc | GLP-1R agonist
COc1cccc(NC(=S)NC(C)c2ccc(OC)c(OC)c2)c1 (configuration not stated) | -9.5% | -4.7% | 7.94µM* | ? | 13.7%
COc1ccc(NC=O)c(C(=O)CCNC(C)=O)c1 | . | . | 0.0% | -1.8% | .
CCc1ccccc1Nc1cc(C(=O)NC2CCC(C)CC2)c2ccccc2n1 (configuration not stated) | ? | -7.0% | . | . | .
CC(=O)N1c2ccccc2[C@@H](C)[C@@H]1C | 3.0% | 0.1% | . | . | -7.6%
Cc1oc(-c2ccccc2Cl)nc1Cn1c(SCc2cccc(F)c2)nc2cccnc21 | ? | -5.8% | . | . | .
O=C(NCC(c1cccs1)N1CCOCC1)c1cccc(S(=O)(=O)Nc2ccc(F)cc2)c1 (configuration not stated) | -14.2% | 2.5% | . | . | -5.6%
O=C(NCCc1ccccc1)c1ccc(S(=O)(=O)N2CCCCC2)cc1 | 4.2% | -5.1% | . | . | 2.9%
O=C(C#Cc1ccccc1)c1ccccc1 | ? | -5.5% | . | . | -5.3%
COC(=O)c1c(C)cc(C)n2c1nc1ccccc12 | 5.1% | 16.2% | 10µM* | -5.9% | 26.6%
Cc1ccc(Cn2c(=S)[nH]c3ccccc3c2=O)cc1 | -6.7% | -11.2% | 3.98µM* | 6.31µM* | 7.1%
CCCN(CCC)C(=O)c1oc2ccccc2c1NC(=O)Cc1cccc(OC)c1 | 7.94µM* | -6.1% | -3.4% | 8.7% | 11.3%
Cc1ccc(-n2cc(-c3ccccc3)c3c(NN4CCOCC4)ncnc32)cc1 | -19.4% | 9.8% | ? | ? | 5.9%
Cc1ccccc1OCC(=O)O/N=C(\N)Cc1cccs1 | 127.2% | 29.1% | 22.1% | -11.2% | ?
O=C(C1CCC(Cn2c(=S)[nH]c3ccccc3c2=O)CC1)N1CCN(c2ccccn2)CC1 (configuration not stated) | -33.9% | 3.1% | 5.62µM* | ? | 3.8%
COc1ccc(Nc2cc(=O)n(C3CCCCC3)c(=O)[nH]2)c(OC)c1 | ? | -18.8% | 21.0% | 2.6% | -13.8%
Cc1cc(C)cc(CN2CCC(Oc3ccc(C(=O)N4CCCC4)cc3)CC2)c1 | 10µM* | -30.0% | -6.0% | 5.1% | 1.0%
Cc1nn(CCCC(=O)Nc2cc(Oc3ccccc3)cc([N+](=O)[O-])c2)c(C)c1[N+](=O)[O-] | ? | -1.3%[1.53 µM] | 2µM* | ? | 19.4%
COc1ccc(/C=C/C(=O)c2cc(Cl)ccc2O)c(OC)c1 | ? | 9.5% | 14.3% | 28.9% | 10.1%
Cc1nc(NC(C)c2ccccc2)c2oc3ccccc3c2n1 (configuration not stated) | ? | 8.1% | ? | 12.6µM* | 22.7%
CCOc1cc(/C=C2/C(=O)ON=C2C)ccc1O | 30.1% | 1.1% | ? | ? | -5.3%
Cc1[nH]n(C(N)=S)c(=O)c1N=Nc1ccc(S(=O)(=O)N2CCCCCC2)cc1 | -6.0% | -38.5% | 0.891µM* | 2.51µM* | -1.5%
Cc1c(-c2nnc(SCC(=O)Nc3ccc(Cl)cc3)o2)nnn1-c1ccc(F)cc1 | 7.8% | -7.5% | . | . | 0.6%
O=C(Cc1cccc(C(F)(F)F)c1)NCc1cccc(Cl)c1 | 10µM* | 0.4% | 41.4% | 23.9% | 10.2%
CCCCCCCCCCCCCCCC(=O)OC[C@@H](NC(=O)C(Cl)Cl)[C@H](O)c1ccc([N+](=O)[O-])cc1 | . | . | . | . | -3.0%
O=C(Nc1nnc(Cc2ccccc2)s1)c1ccccc1 | 31.9% | 0.0% | ? | -3.2% | 3.9%
CCN(CC)c1ccc(NC(=O)c2c(C)nn(-c3ccc(F)cc3)c2-n2cccc2)c(C)c1 | 5.01µM* | -9.3% | . | . | 0.7%
C=CCNC(=S)N/N=C/c1ccc(N(CC)Cc2ccccc2)cc1 | ? | -20.8% | 0.501µM* | 0.708µM* | 0.6%
Cc1ccc(CNC(=O)Cn2cc(S(=O)(=O)Cc3ccccc3F)c3ccccc32)cc1 | ? | -11.9% | . | . | .
